From PubChem BioAssay
DRD3 antagonist = blocks the human D3 dopamine receptor | P35462 | D3R cells, DiscoveRx beta-arrestin luminescence, antagonist mode; active compounds read low | max response, negative = inhibition, % | actives 2.5% (n = 360,000) | AID 652054; in the data active = max response below about -50%; inconclusive = no clear call, values can overlap the other calls
Target sequence (P35462 whole entry, looked up): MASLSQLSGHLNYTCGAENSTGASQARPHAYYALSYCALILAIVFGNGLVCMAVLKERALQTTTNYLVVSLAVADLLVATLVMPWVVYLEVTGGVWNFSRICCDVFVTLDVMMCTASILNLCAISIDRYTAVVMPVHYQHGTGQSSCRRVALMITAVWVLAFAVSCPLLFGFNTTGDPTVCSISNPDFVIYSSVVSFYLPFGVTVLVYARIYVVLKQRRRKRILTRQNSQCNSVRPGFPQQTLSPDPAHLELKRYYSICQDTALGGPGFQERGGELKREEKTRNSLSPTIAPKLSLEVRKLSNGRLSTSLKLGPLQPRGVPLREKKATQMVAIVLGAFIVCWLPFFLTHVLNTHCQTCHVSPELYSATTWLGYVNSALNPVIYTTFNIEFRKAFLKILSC
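Cells expressing the human receptor were seeded at 1500 cells/well, incubated overnight at 37 degrees C in 5% CO2, then exposed to library compounds with dopamine controls for 90 minutes at 37 degrees C before luminescent detection.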
D1 PAM = human D1 dopamine receptor positive modulation; HEK293 TREx D1 cells, calcium flux, dopamine EC20 potentiation; potentiation, % at 10 µM; actives 0.036% (n = 360,000); AID 504651; in the data active = potentiation above about 30%
D1 antagonist = antagonists of human D1 dopamine receptor; actives 3.2% (n = 360,000); activity change, negative = inhibition, % at 10 µM; P21728; HEK293 TREx D1 cells, calcium flux, dopamine EC80; active compounds read low; in the data active = activity change below about -30%
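After overnight tetracycline induction at 30 C, force-coupled D1 HEK293 cells took up a no-wash calcium dye at room temperature. Compounds were added and monitored 180 s, and the response to EC80 dopamine was then recorded.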
D1 ag = human D1 receptor agonism; P21728; HEK293 T-REx D1 cells, calcium flux, agonist mode; activation, % at 2 µM; actives 1% (n = 360,000); AID 504660; in the data active = activation above about 30%
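Inducible HEK293 T-REx D1 cells, force-coupled to calcium signalling, were plated at 4000 cells/well with tetracycline and held overnight at 30 C. After no-wash calcium dye loading, compound-evoked calcium rise over 180 s flagged agonists.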
D3 ag = D3 dopamine receptor (human) agonism | max activation, % | D3R DiscoveRx beta-arrestin cells, luminescence, 90 min | P35462 | actives 0.58% (n = 410,000); in the data active = max activation above about 30%
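Cells at 1500/well, incubated overnight, then treated with pinned compounds (dopamine as control) for 90 min at 37 degrees C. DiscoveRx reagent added for 30 - 60 minutes at room temperature; luminescence read.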
Hits are given with their value; . = inactive; ? = inconclusive; / = no result shown. Sampled rows, rich in hits. Any-hit rate of the full collection: about 6%.

SMILES | DRD3 antagonist | D1 PAM | D1 antagonist | D1 ag | D3 ag
CN(C)c1ccc(NS(=O)(=O)c2ccc(-c3csnn3)cc2)cc1 | ? | . | . | 30 | .
CCc1cccc(C)c1NC(=O)C1CCN(S(=O)(=O)c2c(C)noc2/C=C/c2c(C)cc(C)cc2C)CC1 | / | . | . | . | .
O=C(NC1CC1)c1cc(-c2ccc(Br)cc2)nc2ccccc12 | . | / | . | . | .
COc1ccccc1NS(=O)(=O)c1ccc(N/N=C(\C)C(C)C)c([N+](=O)[O-])c1 | . | . | -31 | . | .
COc1cc2ccccc2cc1C(=O)N1CCCCC1 | . | . | . | . | .
Cc1ccccc1Nc1nn2c(=O)c3ccc(C(=O)NCc4ccccc4)cc3nc2s1 | / | . | . | . | .
COc1cccc(NC(=O)c2cc3c(-c4ccc(Cl)cc4)nn(C)c3s2)c1 | / | . | . | . | .
CCOc1ccccc1NC(=O)Nc1ccc2nc(N3CCN(C)CC3)cc(C)c2c1 | / | . | . | . | .
COc1ccc(CNC(=O)CN(c2ccccc2OC)S(=O)(=O)c2ccc(C)cc2)cc1 | / | . | -32 | 44 | .
Clc1ccc(CN2C3=NCCN3c3ccccc32)cc1Cl | ? | . | . | 35 | .
NC(=NCc1ccccc1)c1cccc([N+](=O)[O-])c1 | . | . | . | . | .
CCOC(=O)C1(C)C=C(Nc2ccc(C)cc2)C(=O)N1c1ccc(C)cc1 (configuration not stated) | . | . | . | . | .
Cc1ccc(CC(=O)Nc2ccc([N+](=O)[O-])cc2C)cc1 | . | . | -41.5 | . | .
COC(=O)c1cc2sc(C)cc2n1CC(=O)Nc1ccc(C)cc1Cl | / | . | . | . | .
O=C(N/N=C/c1ccc(Cl)s1)C(O)c1ccccc1 (configuration not stated) | . | . | -37.2 | . | .
Cc1ccc(CNCc2ccc3c(c2)n(C)c(=O)n3C)cc1 | / | . | . | . | .
CC(NCCCOc1cccc2ccccc12)c1ccccc1 (configuration not stated) | . | . | . | 39 | .
CSc1cccc(NC(=O)C(c2ccccc2)N2Cc3ccccc3C2=O)c1 (configuration not stated) | / | . | . | . | .
COC(C[C@@H]1O[C@H]1C(=O)COCc1ccccc1)OC | . | / | / | / | .
Cc1nn(-c2ccccc2)c(Cl)c1C(=O)OC(C)C(=O)Nc1ccc2c(c1)OCO2 (configuration not stated) | . | . | -71 | . | .
COc1ccc(NC(=O)CCN2CCN(c3ccc(F)cc3)CC2)cc1 | -98 | . | . | . | .
Cc1cc(Br)ccc1OCCCCN1CCCCC1 | -50.9 | . | . | . | .
COC(=O)CNC(=O)c1nn(-c2cccc(OC)c2)c(=O)c2ccccc12 | . | . | -40 | . | .
C[C@@H](C(=O)Nc1ccc2ccccc2c1)[C@H]1C[C@]1(C)[C@H](NC(=O)c1cnccn1)c1ccccc1 | . | . | . | . | .
CC(C)(C)c1cnnn1-c1ccc(/C=N/Nc2ccc([N+](=O)[O-])cc2)cc1 | -56.6 | . | . | . | .
SMILES | DRD3 antagonist | D1 PAM | D1 antagonist | D1 ag | D3 ag
CCOC(=O)c1sc(NC(=O)CSc2nc3c(cc2C#N)CCCCCC3)c(C#N)c1C | . | . | . | 42 | .
CCCOc1ccc(C(=O)CCC(=O)Nc2ccc(N3CCN(C)CC3)cc2)cc1 | . | . | -79.5 | . | .
CC1(C)SC(=S)N(/N=C/c2ccccc2)C1N(O)C(=O)Nc1ccc([N+](=O)[O-])cc1 (configuration not stated) | -56.1 | . | -36.6 | . | .
Cc1csc2nc(-c3cccc(NC(=O)c4cccc(F)c4)c3)cn12 | / | . | . | . | .
Cc1ccc2nc(/C(C#N)=C/c3ccc(-c4cccc(Cl)c4)o3)[nH]c2c1 | / | . | . | 277.2 | .
CN(C)c1ccc(/C=C/c2ccc3c4ccccc4ccc3[n+]2-c2ccccc2)cc1 | . | . | -32.6 | . | .
COc1ccc(CC(=O)NNC(=O)CCc2ccccc2)cc1OC | . | . | -33.6 | . | .
Cc1ccc2nc3c(cc(C(=O)NCc4ccco4)c(=N)n3C3CCCC3)c(=O)n2c1 | / | / | . | 39 | /
Cc1ccc(NC(=O)c2cc(S(=O)(=O)N3CCCC3)cn2C)cc1 | . | . | . | . | .
COc1ccc(NC(=O)c2cccc(N3C(=O)C4C5C=CC(C5)C4C3=O)c2)c(OC)c1 (configuration not stated) | . | . | . | . | .
Cc1cc(Nc2ccccc2C(=O)O)ccc1Cl | / | / | / | / | .
Cc1cc2c(s1)c1cnn(Cc3ccc(F)c(F)c3F)c(=O)c1n2C | / | . | . | . | /
COC(=O)N/N=C/c1cc(Br)ccc1O | . | . | . | . | .
Cc1cccc(N2CCN(C(=O)c3cc4ccc5cccnc5c4[nH]3)CC2C)c1 (configuration not stated) | / | . | . | . | .
O=C(Cn1c2[n+](c3ccc(C(F)(F)F)cc31)CCCCC2)Nc1ccccc1 | -51 | . | . | . | .
COc1ccc(CCNc2ccncn2)cc1OC | . | . | . | . | 31
COc1ccccc1NC(=O)Cn1c(=O)n(CCc2ccccc2)c(=O)c2c3c(sc21)CN(C(C)=O)CC3 | / | . | . | . | .
O=C(Nc1cccc(Cl)c1)Nc1nnc(CC2=CCCCC2)s1 | . | . | . | . | 33
CCCCOc1ccc(CNC(=O)C2CCCN(c3nnc(-n4c(C)ccc4C)s3)C2)cc1 (configuration not stated) | / | . | . | . | .
CSc1cccc(NC(=O)c2ccc3c(c2)CCCN3S(C)(=O)=O)c1 | / | . | . | . | .
COc1ccc(-n2c(=O)c3c(c4cc(OC)ccc4n3C)n(Cc3cc(C)ccc3C)c2=O)cc1 | / | . | -74 | . | .
CCCOc1ccc(S(=O)(=O)NCc2ccc(OC)cc2)cc1 | . | . | -44 | . | .
CN1CCN(CC(=O)Nc2cc(N(C)C)nc3ccccc23)CC1 | . | . | -30.8 | . | .
Cc1c(Cl)cccc1N=Cc1ccc([N+](=O)[O-])s1 | -51 | . | . | . | .
CCS(=O)(=O)c1nc(NC(C)=O)n[nH]1 | . | . | -45.7 | . | .
SMILES | DRD3 antagonist | D1 PAM | D1 antagonist | D1 ag | D3 ag
CC1(C)CSC(=NCc2ccccc2)N1C(=O)c1cccc([N+](=O)[O-])c1 | . | . | -38 | 85 | .
O=C(Nc1ccc2c(c1)CCCN2C(=O)c1cccs1)c1ccc(F)c(F)c1 | / | . | . | . | .
COc1ccc(C(=O)Oc2ccc(C3NC(=O)c4c(sc5c4CCN(C)C5)N3)cc2OC)cc1 (configuration not stated) | / | . | . | . | .
COc1ccc(CN(C)S(=O)(=O)c2nnc(NC(=O)C(C)C)s2)cc1OC | / | . | . | . | .
COc1ccccc1C(CNC(=O)CNC(=O)c1ccccc1Cl)N1CCCC1 (configuration not stated) | . | . | -45 | . | .
CCOC(=O)c1[nH]c(C)c(CCC(=O)Nc2ccc(C(C)=O)cc2)c1C | / | . | . | . | .
Cc1ccc(CNC(=O)Nc2nnc([C@@H]3C[C@H](O)[C@@H](CO)O3)s2)cc1 | -63 | / | / | / | .
